# PubChem BioAssay (EPA / NIEHS)
# Results filed as inconclusive are left out. Calls of active or inactive are those of the source. Rule for the calls, unless noted: active = hit-call score of the fitted dose curve at least 0.9, where 1 is the maximum; inconclusive = response in the unintended direction; inactive = score below 0.9.
# Tests used:
# [1] = molecular target: Nuclear receptor subfamily 1 group I member 3 (Homo sapiens) (UniProt Q14994); experiment: ATG_CAR_TRANS: Attagene TRANS-FACTORIAL HepG2 Assay for human Constitutive Androstane Receptor (CAR) (AID 2282969); conditions: HepG2 Attagene TRANS-FACTORIAL CAR reporter;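 note: activators raise reporter mRNA above DMSO so AC50 marks induction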
# Sequence of Nuclear receptor subfamily 1 group I member 3 (Homo sapiens) (Q14994 whole entry, looked up, the tested form may be a part): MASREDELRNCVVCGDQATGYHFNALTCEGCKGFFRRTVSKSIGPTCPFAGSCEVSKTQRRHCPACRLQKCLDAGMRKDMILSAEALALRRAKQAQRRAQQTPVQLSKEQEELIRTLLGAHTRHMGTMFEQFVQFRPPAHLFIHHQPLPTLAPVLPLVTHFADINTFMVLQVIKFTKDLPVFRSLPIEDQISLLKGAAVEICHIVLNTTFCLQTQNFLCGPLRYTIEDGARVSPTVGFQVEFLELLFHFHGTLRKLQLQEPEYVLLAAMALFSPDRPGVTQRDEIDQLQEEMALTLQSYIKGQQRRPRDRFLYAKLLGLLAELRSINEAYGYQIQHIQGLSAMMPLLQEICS
# Method in brief: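 Readout is reporter mRNA induction, quantified by fluorescent primer extension and capillary electrophoresis after RT-PCR. Cells were HepG2 transiently carrying chimeric NR-Gal4 constructs with GAL4-UAS reporters, treated for 24 h; activity scored upward from DMSO.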
# [2] = molecular target: Estrogen receptor (Homo sapiens) (UniProt P03372); experiment: ATG_ERa_TRANS: Attagene TRANS-FACTORIAL HepG2 Assay for human Estrogen Receptor alpha (ERa) (AID 2282970); conditions: HepG2 Attagene TRANS ERa GAL4 reporter, mRNA
# Sequence of Estrogen receptor (Homo sapiens) (P03372 whole entry, looked up, the tested form may be a part): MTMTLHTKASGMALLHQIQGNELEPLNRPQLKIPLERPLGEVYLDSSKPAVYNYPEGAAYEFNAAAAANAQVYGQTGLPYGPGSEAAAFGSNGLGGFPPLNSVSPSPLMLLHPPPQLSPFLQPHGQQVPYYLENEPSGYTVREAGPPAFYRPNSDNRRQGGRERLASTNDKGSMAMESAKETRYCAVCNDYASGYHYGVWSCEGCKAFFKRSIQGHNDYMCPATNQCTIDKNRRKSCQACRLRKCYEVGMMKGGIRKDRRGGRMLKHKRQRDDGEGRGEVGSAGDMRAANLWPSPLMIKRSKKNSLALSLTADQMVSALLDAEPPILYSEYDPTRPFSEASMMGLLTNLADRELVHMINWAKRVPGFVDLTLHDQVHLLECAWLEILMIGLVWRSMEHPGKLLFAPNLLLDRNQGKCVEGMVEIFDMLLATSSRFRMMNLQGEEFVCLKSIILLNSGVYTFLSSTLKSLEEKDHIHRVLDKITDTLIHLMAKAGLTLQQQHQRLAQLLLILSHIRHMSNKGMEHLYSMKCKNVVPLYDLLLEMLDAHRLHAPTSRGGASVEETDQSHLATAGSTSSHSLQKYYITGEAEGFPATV
# Method in brief: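 Transactivation via ERa-Gal4 chimera in HepG2; 24 hour incubation; reporter mRNA detected by fluorescence RT-PCR and capillary electrophoresis.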
# [3] = molecular target: X-box-binding protein 1 (Homo sapiens) (UniProt P17861); experiment: ATG_Xbp1_CIS: Attagene CIS-FACTORIAL HepG2 Assay for human X-box Binding Protein 1 (XBP1) (AID 2282972; active = hit-call score of the fitted dose curve at least 0.9, where 1 is the maximum; inactive = score below 0.9); conditions: HepG2 XBP1 cis-element reporter, Attagene multiplex; actives raise or lower the signal
# Sequence of X-box-binding protein 1 (Homo sapiens) (P17861 whole entry, looked up): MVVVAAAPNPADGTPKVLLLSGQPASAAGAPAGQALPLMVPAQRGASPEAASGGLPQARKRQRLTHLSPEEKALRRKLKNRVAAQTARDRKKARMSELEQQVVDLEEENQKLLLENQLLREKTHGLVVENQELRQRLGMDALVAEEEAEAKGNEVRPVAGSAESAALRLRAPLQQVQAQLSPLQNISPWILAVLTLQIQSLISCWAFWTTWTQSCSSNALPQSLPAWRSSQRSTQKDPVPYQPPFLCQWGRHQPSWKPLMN
# Method in brief: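 HepG2 cells transiently transfected with cis-regulated multiple reporter transcription units; endogenous transcription factor activity measured 24 hours after chemical dosing. Reporter mRNA quantified by RT-PCR, 6-FAM primer extension, HpaI digestion and capillary electrophoresis; bidirectional fitting versus DMSO.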
# [4] = ATG_GAL4_TRANS: Attagene TRANS-FACTORIAL HepG2 Assay for GAL4 (Internal Marker) (AID 2282976); conditions: HepG2 Attagene TRANS GAL4 internal marker reporter
# Method in brief: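 Fluorescence from capillary electrophoresis of labelled RT-PCR products quantifies reporter mRNA induction after 24 h dosing of HepG2 cells carrying transfected GAL4-UAS reporter transcription units. Vehicle DMSO serves as baseline.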
# [5] = molecular target: Glucocorticoid receptor (Homo sapiens) (UniProt P04150); experiment: ATG_GR_TRANS: Attagene TRANS-FACTORIAL HepG2 Assay for human Glucocorticoid Receptor (GR) (AID 2282978); conditions: HepG2 Attagene TRANS GR reporter, mRNA transcription;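 note: activators score as hits since higher reporter transcript over DMSO is fitted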
# Method in brief: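 HepG2 cells transiently transfected with multiplexed reporter units in which chimeric NR-GAL4 proteins drive GAL4-UAS reporters; 24 h compound exposure. Reporter mRNA measured by RT-PCR, 6-FAM labelling, HpaI digestion and capillary electrophoresis; gain-of-signal fitted versus DMSO.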
# [6] = molecular target: Hepatocyte nuclear factor 4-alpha (Homo sapiens) (UniProt P41235); experiment: ATG_HNF4a_TRANS: Attagene TRANS-FACTORIAL HepG2 Assay for human Hepatocyte Nuclear Factor 4 alpha (HNF4a) (AID 2282982); conditions: HepG2 HNF4a transactivation reporter, mRNA readout
# Sequence of Hepatocyte nuclear factor 4-alpha (Homo sapiens) (P41235 whole entry, looked up, the tested form may be a part): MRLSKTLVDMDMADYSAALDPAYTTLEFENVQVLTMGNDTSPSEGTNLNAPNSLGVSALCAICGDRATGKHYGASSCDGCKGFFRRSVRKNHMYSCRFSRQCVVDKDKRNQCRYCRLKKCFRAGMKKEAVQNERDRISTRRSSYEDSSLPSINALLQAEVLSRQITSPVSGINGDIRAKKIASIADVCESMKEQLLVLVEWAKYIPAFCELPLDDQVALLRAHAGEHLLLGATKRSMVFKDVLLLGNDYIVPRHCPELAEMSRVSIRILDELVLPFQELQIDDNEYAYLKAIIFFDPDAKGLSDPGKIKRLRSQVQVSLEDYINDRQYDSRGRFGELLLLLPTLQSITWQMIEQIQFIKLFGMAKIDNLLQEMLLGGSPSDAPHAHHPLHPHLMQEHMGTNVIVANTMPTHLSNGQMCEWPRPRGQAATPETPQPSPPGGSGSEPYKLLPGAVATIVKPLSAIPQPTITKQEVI
# Method in brief: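 Readout is fluorescent reporter-transcript fragments resolved by capillary electrophoresis after RT-PCR from HepG2 cells dosed for 24 h. Cells carried transfected GAL4-UAS reporter constructs measuring exogenous NR-GAL4 chimera activity; DMSO served as baseline.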
# [7] = ATG_M_32_TRANS: Attagene TRANS-FACTORIAL HepG2 Assay for M32 Transcription Factor (Internal Marker) (AID 2282984); conditions: HepG2 Attagene TRANS M32 internal marker reporter;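 note: transcript level of a background control reporter unit measured by RT-PCR and capillary electrophoresis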
# Method in brief: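 Measures reporter mRNA induction in human HepG2 liver cells after 24 h chemical treatment. Transcripts from transiently transfected GAL4-UAS reporter units are amplified, fluorescently labelled and sized by capillary electrophoresis; gain of signal relative to DMSO.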
# [8] = molecular target: Transcriptional activator Myb (Homo sapiens) (UniProt P10242); experiment: ATG_Myb_CIS: Attagene CIS-FACTORIAL HepG2 Assay for human Myeloblastosis (Myb) Proto-Oncogene Transcription Factor (AID 2282986; active = hit-call score of the fitted dose curve at least 0.9, where 1 is the maximum; inactive = score below 0.9); conditions: HepG2 Attagene CIS-FACTORIAL Myb reporter transcription; actives raise or lower the signal
# Sequence of Transcriptional activator Myb (Homo sapiens) (P10242 whole entry, looked up): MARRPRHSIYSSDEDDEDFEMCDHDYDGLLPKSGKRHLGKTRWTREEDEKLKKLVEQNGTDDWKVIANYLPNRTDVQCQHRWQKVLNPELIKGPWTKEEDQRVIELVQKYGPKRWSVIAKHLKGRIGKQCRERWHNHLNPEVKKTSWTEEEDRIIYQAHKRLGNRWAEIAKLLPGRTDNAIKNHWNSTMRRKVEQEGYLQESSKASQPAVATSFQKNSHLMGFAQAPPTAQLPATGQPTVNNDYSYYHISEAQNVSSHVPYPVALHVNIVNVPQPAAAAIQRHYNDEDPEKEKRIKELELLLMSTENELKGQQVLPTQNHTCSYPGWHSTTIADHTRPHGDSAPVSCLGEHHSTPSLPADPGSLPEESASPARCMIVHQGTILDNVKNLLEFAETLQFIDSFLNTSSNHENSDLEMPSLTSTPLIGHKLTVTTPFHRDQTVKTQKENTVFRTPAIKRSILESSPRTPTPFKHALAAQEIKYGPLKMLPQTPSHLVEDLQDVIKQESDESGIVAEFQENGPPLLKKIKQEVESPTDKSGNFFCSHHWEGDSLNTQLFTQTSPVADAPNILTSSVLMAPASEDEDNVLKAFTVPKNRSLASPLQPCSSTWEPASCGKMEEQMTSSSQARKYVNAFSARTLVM
# Method in brief: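 HepG2 cells were transiently transfected with cis-regulated multiple reporter transcription units reflecting endogenous Myb activity, then exposed to compound for 24 hours. Reporter mRNA was measured by RT-PCR with capillary electrophoresis; bidirectional fitting versus DMSO baseline.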
# [9] = molecular target: Nuclear respiratory factor 1 (Homo sapiens) (UniProt Q16656); experiment: ATG_NRF1_CIS: Attagene CIS-FACTORIAL HepG2 Assay for human Nuclear Respiratory Factor 1 (NRF1) Orphan Gene (AID 2282987; active = hit-call score of the fitted dose curve at least 0.9, where 1 is the maximum; inactive = score below 0.9); conditions: HepG2 NRF1 cis-element reporter, Attagene multiplex; actives raise or lower the signal
# Sequence of Nuclear respiratory factor 1 (Homo sapiens) (Q16656 whole entry, looked up): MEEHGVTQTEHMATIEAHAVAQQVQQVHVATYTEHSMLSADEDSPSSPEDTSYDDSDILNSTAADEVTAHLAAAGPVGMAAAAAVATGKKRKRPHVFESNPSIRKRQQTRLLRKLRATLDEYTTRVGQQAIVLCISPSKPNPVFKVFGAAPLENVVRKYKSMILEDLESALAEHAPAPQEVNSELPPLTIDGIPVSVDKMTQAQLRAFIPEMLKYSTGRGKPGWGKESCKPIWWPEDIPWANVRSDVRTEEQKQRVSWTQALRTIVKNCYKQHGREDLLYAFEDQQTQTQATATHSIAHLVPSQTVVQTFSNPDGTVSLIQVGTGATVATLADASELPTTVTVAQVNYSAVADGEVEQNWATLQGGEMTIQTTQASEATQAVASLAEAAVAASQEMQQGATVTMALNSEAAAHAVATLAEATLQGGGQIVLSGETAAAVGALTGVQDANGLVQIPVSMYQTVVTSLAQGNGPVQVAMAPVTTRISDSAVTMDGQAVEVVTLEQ
# Method in brief: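 HepG2 cells transiently transfected with multiple reporter transcription units under cis-regulatory promoter control, so endogenous transcription-factor activity is read. After 24 h compound exposure, reporter mRNA quantified by RT-PCR, fluorescent labelling, HpaI digestion and capillary electrophoresis; bidirectional fitting versus DMSO.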
# [10] = ATG_NFI_CIS: Attagene CIS-FACTORIAL HepG2 Assay for human Nuclear Factor I (NFI) (AID 2282989; active = hit-call score of the fitted dose curve at least 0.9, where 1 is the maximum; inactive = score below 0.9); conditions: HepG2 cis-regulatory reporter, NFI response element transcription; actives raise or lower the signal
# Method in brief: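 Reporter transcription driven by endogenous transcription factors in HepG2 cells; 24 h treatment. Quantitation by labelled RT-PCR fragments on capillary electrophoresis, gain- or loss-of-signal relative to DMSO.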
# [11] = molecular target: Bile acid receptor (Homo sapiens) (UniProt Q96RI1); experiment: ATG_FXR_TRANS: Attagene TRANS-FACTORIAL HepG2 Assay for Farnesoid X Receptor (FXR) (AID 2282979); conditions: HepG2 Attagene TRANS FXR-GAL4 reporter transcription;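 note: hits raise reporter mRNA above DMSO so AC50 marks FXR activation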
# Sequence of Bile acid receptor (Homo sapiens) (Q96RI1 whole entry, looked up, the tested form may be a part): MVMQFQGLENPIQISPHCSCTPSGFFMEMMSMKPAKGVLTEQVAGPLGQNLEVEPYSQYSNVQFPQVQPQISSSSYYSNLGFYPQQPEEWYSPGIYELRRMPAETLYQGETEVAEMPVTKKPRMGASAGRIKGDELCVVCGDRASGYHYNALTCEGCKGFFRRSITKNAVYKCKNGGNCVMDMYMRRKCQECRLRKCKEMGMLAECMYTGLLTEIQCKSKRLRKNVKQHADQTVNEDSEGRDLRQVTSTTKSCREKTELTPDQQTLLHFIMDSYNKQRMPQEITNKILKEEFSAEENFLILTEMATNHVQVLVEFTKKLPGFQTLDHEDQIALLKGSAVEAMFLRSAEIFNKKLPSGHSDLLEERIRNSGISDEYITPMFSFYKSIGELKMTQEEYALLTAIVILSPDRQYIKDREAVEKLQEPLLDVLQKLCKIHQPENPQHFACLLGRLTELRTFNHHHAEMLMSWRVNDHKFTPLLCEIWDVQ
# Method in brief: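 Chimeric FXR-GAL4 activity in transiently transfected human HepG2 liver cells is scored as induction of reporter mRNA after 24 h of dosing. Detection uses RT-PCR with fluorescent labelling and capillary electrophoresis, with DMSO serving as baseline.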
# [12] = ATG_M_06_TRANS: Attagene TRANS-FACTORIAL HepG2 Assay for M06 Transcription Factor (Internal Marker) (AID 2282983); conditions: HepG2 Attagene TRANS M06 internal marker reporter;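 note: reporter transcript level by RT-PCR then capillary electrophoresis fluorescence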
# Method in brief: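 Measured by capillary electrophoresis of fluorescently labelled RT-PCR products, this endpoint reflects reporter mRNA in HepG2 cells harbouring exogenous NR-GAL4 reporter constructs after 24 h exposure, with DMSO as baseline.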
# [13] = molecular target: Myc proto-oncogene protein (Homo sapiens) (UniProt P01106); experiment: ATG_Myc_CIS: Attagene CIS-FACTORIAL HepG2 Assay for human Myelocytomatosis (Myc) Proto-Oncogene Transcription Factor (AID 2282990; active = hit-call score of the fitted dose curve at least 0.9, where 1 is the maximum; inactive = score below 0.9); conditions: HepG2, Attagene cis-reporter transcription factor activity; actives raise or lower the signal
# Sequence of Myc proto-oncogene protein (Homo sapiens) (P01106 whole entry, looked up, the tested form may be a part): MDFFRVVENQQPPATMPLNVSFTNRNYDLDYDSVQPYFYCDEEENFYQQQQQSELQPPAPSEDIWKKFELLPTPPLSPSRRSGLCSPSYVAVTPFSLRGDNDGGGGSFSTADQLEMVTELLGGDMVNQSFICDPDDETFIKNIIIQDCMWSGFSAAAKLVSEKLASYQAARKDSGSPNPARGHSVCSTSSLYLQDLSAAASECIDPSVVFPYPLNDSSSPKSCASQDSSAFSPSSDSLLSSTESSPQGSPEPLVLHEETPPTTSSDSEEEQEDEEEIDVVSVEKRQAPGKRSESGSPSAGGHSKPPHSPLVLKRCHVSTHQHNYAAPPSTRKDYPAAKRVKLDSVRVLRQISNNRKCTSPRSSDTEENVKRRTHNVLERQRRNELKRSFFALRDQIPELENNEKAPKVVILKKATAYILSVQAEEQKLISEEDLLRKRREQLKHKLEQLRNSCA
# Method in brief: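 After 24 h chemical treatment of HepG2 cells carrying multiplexed cis-regulated reporter constructs, reporter transcripts quantified by RT-PCR and capillary electrophoresis of fluorescent fragments. Gain or loss fitted against DMSO baseline.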
# [14] = molecular target: Oxysterols receptor LXR-alpha (Homo sapiens) (UniProt Q13133); experiment: ATG_LXRa_TRANS: Attagene TRANS-FACTORIAL HepG2 Assay for human Liver X Receptor alpha (LXRa) (AID 2282980); conditions: HepG2 Attagene TRANS reporter, LXRa transactivation
# Method in brief: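 Transient HepG2 transfectants, 24 h dosing, RT-PCR/CE mRNA reporter quantitation; gain-of-signal vs DMSO.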
# [15] = molecular target: Oxysterols receptor LXR-beta (Homo sapiens) (UniProt P55055); experiment: ATG_LXRb_TRANS: Attagene TRANS-FACTORIAL HepG2 Assay for human Liver X Receptor beta (LXRb) (AID 2282981); conditions: HepG2 Attagene TRANS GAL4-LXRb reporter, mRNA
# Sequence of Oxysterols receptor LXR-beta (Homo sapiens) (P55055 whole entry, looked up, the tested form may be a part): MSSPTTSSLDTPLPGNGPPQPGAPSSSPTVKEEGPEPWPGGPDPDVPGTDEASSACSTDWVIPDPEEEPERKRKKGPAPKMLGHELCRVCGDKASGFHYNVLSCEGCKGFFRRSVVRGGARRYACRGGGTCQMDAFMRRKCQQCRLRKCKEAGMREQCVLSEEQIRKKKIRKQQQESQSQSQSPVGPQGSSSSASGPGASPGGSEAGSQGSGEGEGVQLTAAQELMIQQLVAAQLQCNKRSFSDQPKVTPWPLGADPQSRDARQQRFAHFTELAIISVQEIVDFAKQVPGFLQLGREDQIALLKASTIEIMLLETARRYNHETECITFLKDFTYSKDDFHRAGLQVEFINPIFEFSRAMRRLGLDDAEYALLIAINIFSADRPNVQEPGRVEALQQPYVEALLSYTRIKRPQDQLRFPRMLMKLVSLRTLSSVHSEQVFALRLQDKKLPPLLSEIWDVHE
# Method in brief: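 Transient transfection HepG2 (multiplexed RTUs, GAL4-UAS); NR-Gal4 chimera; 24 h exposure; RNA → RT-PCR → 6-FAM primer extension → HpaI → CE; increase vs DMSO.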
# [16] = molecular target: Nuclear receptor subfamily 4 group A member 2 (Homo sapiens) (UniProt P43354); experiment: ATG_NURR1_TRANS: Attagene TRANS-FACTORIAL HepG2 Assay for human Nuclear Receptor Related Protein 1 (NURR1) (AID 2282985); conditions: HepG2 Attagene TRANS reporter, mRNA readout
# Sequence of Nuclear receptor subfamily 4 group A member 2 (Homo sapiens) (P43354 whole entry, looked up, the tested form may be a part): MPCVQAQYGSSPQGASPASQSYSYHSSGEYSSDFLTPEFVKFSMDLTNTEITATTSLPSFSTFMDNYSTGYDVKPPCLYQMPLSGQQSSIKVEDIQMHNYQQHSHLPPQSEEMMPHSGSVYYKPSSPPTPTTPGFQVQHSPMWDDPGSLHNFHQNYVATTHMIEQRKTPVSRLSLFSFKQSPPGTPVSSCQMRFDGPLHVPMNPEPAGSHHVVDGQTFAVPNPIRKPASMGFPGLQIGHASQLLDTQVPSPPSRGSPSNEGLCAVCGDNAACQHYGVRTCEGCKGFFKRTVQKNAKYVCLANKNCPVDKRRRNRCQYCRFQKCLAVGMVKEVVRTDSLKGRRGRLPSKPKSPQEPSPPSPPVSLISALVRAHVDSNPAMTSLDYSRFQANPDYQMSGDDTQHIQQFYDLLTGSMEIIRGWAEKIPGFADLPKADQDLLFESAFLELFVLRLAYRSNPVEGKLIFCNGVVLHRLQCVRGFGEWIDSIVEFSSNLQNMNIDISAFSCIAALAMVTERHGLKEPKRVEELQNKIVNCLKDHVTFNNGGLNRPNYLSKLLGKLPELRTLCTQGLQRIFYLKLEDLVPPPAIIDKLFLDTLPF
# Method in brief: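 Transient transfection of HepG2, human liver cells, with multiple GAL4-UAS reporter transcription units. Cells dosed 24 h, RNA isolated, reverse-transcribed, PCR-amplified, FAM-labelled, HpaI-digested, sized by capillary electrophoresis. DMSO served as negative control.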
# [17] = molecular target: Estrogen-related receptor gamma (Homo sapiens) (UniProt P62508); experiment: ATG_ERRg_TRANS: Attagene TRANS-FACTORIAL HepG2 Assay for human Estrogen-Related Receptor gamma (ERRg) (AID 2282977); conditions: HepG2 Attagene TRANS reporter, ERRg transactivation;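 note: hits increase reporter signal over DMSO so potencies reflect activators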
# Method in brief: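 HepG2 cells transiently transfected with multiplexed GAL4-UAS reporter units driven by chimeric NR-Gal4 proteins; 24 h exposure. Reporter mRNA quantified by RT-PCR, fluorescent labelling, HpaI digestion and capillary electrophoresis; gain of signal vs DMSO.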
# [18] = ATG_M_19_TRANS: Attagene TRANS-FACTORIAL HepG2 Assay for M19 Transcription Factor (Internal Marker) (AID 2282974); conditions: HepG2 Attagene TRANS-FACTORIAL M19 internal marker reporter
# Method in brief: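 HepG2 cells transiently transfected with multiple GAL4-UAS reporter transcription units were exposed to chemicals for 24 h. Reporter mRNA was read by RT-PCR, 6-FAM primer extension, HpaI digestion and capillary electrophoresis; gain of signal fitted relative to DMSO.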
# [19] = molecular target: Steroid hormone receptor ERR1 (Homo sapiens) (UniProt P11474); experiment: ATG_ERRa_TRANS: Attagene TRANS-FACTORIAL HepG2 Assay for human Estrogen-Related Receptor alpha (ERRa) (AID 2282971); conditions: HepG2 Attagene TRANS reporter, ERRa transactivation
# Method in brief: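 HepG2 cells were transiently transfected with multiple GAL4-UAS reporter units, then dosed with compound for 24 h. Total RNA was reverse-transcribed, reporter cDNA PCR-amplified and fluorescently labelled, and fragments resolved by capillary electrophoresis; induction was compared with DMSO.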
compound,measurement,setting,value
CC(C)CP(=S)(S)CC(C)C,outcome,[1],inactive
same,outcome,[2],inactive
same,outcome,[3],inactive
same,outcome,[4],inactive
same,outcome,[5],inactive
same,outcome,[6],inactive
same,outcome,[7],inactive
same,outcome,[8],inactive
same,outcome,[9],inactive
same,outcome,[10],inactive
O=S1OC[C@@H]2[C@H](CO1)[C@]1(Cl)C(Cl)=C(Cl)[C@@]2(Cl)C1(Cl)Cl (stereo partly drawn),outcome,[1],inactive
same,AC50,[2],3.77 µM (active)
same,AC50,[3],100 µM (active)
same,outcome,[5],inactive
same,outcome,[11],inactive
same,outcome,[12],inactive
same,outcome,[8],inactive
same,outcome,[10],inactive
same,outcome,[13],inactive
Cc1ccc2nc3sc(=O)sc3nc2c1,outcome,[1],inactive
same,outcome,[2],inactive
same,AC50,[3],6.96 µM (active)
same,outcome,[5],inactive
same,outcome,[11],inactive
same,outcome,[14],inactive
same,outcome,[15],inactive
same,AC50,[6],6.47 µM (active)
same,outcome,[12],inactive
same,outcome,[7],inactive
same,outcome,[16],inactive
same,AC50,[8],25 µM (active)
same,AC50,[9],12.2 µM (active)
same,outcome,[10],inactive
Nc1ccc(-c2ccccc2)cc1,outcome,[1],inactive
same,AC50,[2],14.8 µM (active)
same,outcome,[3],inactive
same,outcome,[15],inactive
same,outcome,[7],inactive
same,outcome,[16],inactive
same,outcome,[8],inactive
same,outcome,[10],inactive
same,outcome,[13],inactive
O=S(=O)(c1ccc(Cl)cc1)c1cc(Cl)c(Cl)cc1Cl,outcome,[1],inactive
same,outcome,[2],inactive
same,outcome,[3],inactive
same,outcome,[4],inactive
same,outcome,[5],inactive
same,outcome,[11],inactive
same,outcome,[12],inactive
same,outcome,[16],inactive
same,outcome,[8],inactive
same,outcome,[9],inactive
same,outcome,[10],inactive
same,outcome,[13],inactive
CCCCC(CC)COC(=O)Cl (stereo not drawn),outcome,[1],inactive
same,outcome,[2],inactive
same,outcome,[3],inactive
same,outcome,[4],inactive
same,outcome,[17],inactive
same,outcome,[6],inactive
same,outcome,[12],inactive
same,outcome,[7],inactive
same,outcome,[8],inactive
same,outcome,[9],inactive
same,outcome,[10],inactive
same,outcome,[13],inactive
CC(C)(COCC1CO1)COCC1CO1 (stereo not drawn),outcome,[1],inactive
same,outcome,[2],inactive
same,outcome,[3],inactive
same,outcome,[18],inactive
same,outcome,[11],inactive
same,outcome,[6],inactive
same,outcome,[7],inactive
same,outcome,[8],inactive
same,outcome,[9],inactive
same,outcome,[10],inactive
same,outcome,[13],inactive
CCOCn1c(-c2ccc(Cl)cc2)c(C#N)c(Br)c1C(F)(F)F,outcome,[1],inactive
same,outcome,[2],inactive
same,AC50,[3],2.71 µM (active)
same,outcome,[5],inactive
same,outcome,[11],inactive
same,outcome,[14],inactive
same,outcome,[15],inactive
same,outcome,[6],inactive
same,outcome,[7],inactive
same,outcome,[16],inactive
same,AC50,[8],78.8 µM (active)
same,outcome,[9],inactive
same,AC50,[10],48.7 µM (active)
same,AC50,[13],150 µM (active)
Brc1c(Br)c(Br)c(Oc2c(Br)c(Br)c(Br)c(Br)c2Br)c(Br)c1Br,outcome,[1],inactive
same,outcome,[19],inactive
same,outcome,[3],inactive
same,outcome,[18],inactive
same,outcome,[4],inactive
same,outcome,[5],inactive
same,outcome,[14],inactive
same,outcome,[15],inactive
same,outcome,[7],inactive
same,outcome,[9],inactive
same,outcome,[10],inactive
same,outcome,[13],inactive
CCCCS(=O)(=O)Cl,outcome,[1],inactive
same,outcome,[19],inactive
same,outcome,[3],inactive
same,outcome,[18],inactive
same,outcome,[4],inactive
same,outcome,[5],inactive
same,outcome,[11],inactive
same,outcome,[15],inactive
same,outcome,[6],inactive
same,outcome,[7],inactive
same,outcome,[8],inactive
same,outcome,[10],inactive
COC(=O)c1cc(Oc2ccc(Cl)cc2Cl)ccc1[N+](=O)[O-],outcome,[1],inactive
same,outcome,[2],inactive
same,outcome,[3],inactive
same,outcome,[11],inactive
same,outcome,[14],inactive
same,outcome,[15],inactive
same,outcome,[6],inactive
same,outcome,[7],inactive
same,AC50,[16],32.3 µM (active)
same,outcome,[8],inactive
same,outcome,[9],inactive
same,outcome,[10],inactive
same,outcome,[13],inactive
